Measured values as given in PubChem BioAssay (NCI).
This is part of a sample that, as a whole, favours compounds with a hit. Of some 79,000 tested, about 15% had one in any assay. The source made the active and inactive calls. No stated cut-off is given here; in the data, active means growth inhibition above about 70%; inactive means the rest.

Key:
[1] = NCI Yeast Anticancer Drug Screen. Data for the mec2-1 strain (AID 157); conditions: S. cerevisiae mec2-1 strain, active compounds read high
Summary of the method: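 Mutant yeast (mec2-1) grown with compound; growth inhibition relative to vehicle control reported.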

[2] = NCI Yeast Anticancer Drug Screen. Data for the rad14 strain (AID 159);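 further: 0% = growth of vehicle-treated control cultures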; conditions: S. cerevisiae rad14 strain growth inhibition, active compounds read high
Summary of the method: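 A mutant yeast strain defective in DNA damage repair is treated with compound; inhibition of its growth is scored against untreated, vehicle-exposed cultures.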

[3] = NCI Yeast Anticancer Drug Screen. Data for the sgs1 mgt1 strain (AID 161);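 further: 0% = growth of cultures given vehicle only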; conditions: S. cerevisiae sgs1 mgt1 strain, active compounds read high
Summary of the method: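 Compounds are added to genetically altered yeast, and growth is compared with cultures given vehicle alone to give percent inhibition.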

[4] = NCI Yeast Anticancer Drug Screen. Data for the CLN2oe strain (AID 163);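 further: 0% = growth of vehicle-only control cultures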; conditions: S. cerevisiae CLN2oe strain, active compounds read high
Summary of the method: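 Compounds are applied to yeast harbouring a defined cell-cycle control change; reduced growth compared with vehicle-treated controls gives the value.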

[5] = NCI Yeast Anticancer Drug Screen. Data for the cln2 rad14 strain (AID 165);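 further: 0% = growth equal to vehicle treated cultures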; conditions: S. cerevisiae cln2 rad14 strain, active compounds read high
Summary of the method: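 Readout is yeast growth inhibition versus vehicle-treated controls, using a strain with cln2 and rad14 alterations exposed to compound.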

[6] = NCI Yeast Anticancer Drug Screen. Data for the bub3 strain (AID 167); conditions: S. cerevisiae bub3 mutant strain, active compounds read high
Summary of the method: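 Steps: expose the mutant yeast strain to compound; grow alongside vehicle-treated cultures; measure growth; express inhibition against the vehicle cultures.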

[7] = NCI Yeast Anticancer Drug Screen. Data for the wt2 strain (AID 169);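 further: 0% = growth of vehicle-treated yeast cultures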; conditions: S. cerevisiae wt2 strain growth inhibition, active compounds read high
Summary of the method: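 Against vehicle-treated controls, the growth of yeast exposed to each compound was compared, and the inhibition was recorded.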

[8] = NCI Yeast Anticancer Drug Screen. Data for the sgs1 strain (AID 173);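 further: 0% = growth of vehicle-only control cultures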; conditions: S. cerevisiae sgs1 mutant, active compounds read high
Summary of the method: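 Each compound was added to cultures of the altered yeast strain. Growth was recorded, and inhibition was derived by comparison with vehicle controls.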

[9] = NCI Yeast Anticancer Drug Screen. Data for the mlh1 rad18 strain (AID 175); conditions: S. cerevisiae mlh1 rad18 strain growth inhibition, active compounds read high
Summary of the method: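 Genetically defined yeast (DNA repair-deficient) exposed to compounds; growth inhibition determined relative to vehicle.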

[10] = NCI Yeast Anticancer Drug Screen. Data for the rad18 strain (AID 177); conditions: S. cerevisiae rad18 mutant growth inhibition, active compounds read high
Summary of the method: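 Vehicle-treated cultures served as the baseline for scoring compound-induced growth inhibition in DNA-repair-mutant yeast.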

[11] = NCI Yeast Anticancer Drug Screen. Data for the rad52 strain (AID 147);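 further: 0% = growth of vehicle-treated control cultures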; conditions: S. cerevisiae rad52 mutant growth inhibition, active compounds read high
Summary of the method: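 The repair-mutant yeast strain was incubated with compounds, then growth was read and inhibition derived relative to vehicle.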

[12] = NCI Yeast Anticancer Drug Screen. Data for the wt1 strain (AID 149);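 further: 0% = growth of vehicle-treated wt1 cultures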; conditions: S. cerevisiae wt1 strain (SPY 50644) growth inhibition, active compounds read high
Summary of the method: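 Compounds are added to wt1 yeast cultures. Growth is then measured. Inhibition is expressed relative to vehicle-treated controls.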

[13] = NCI Yeast Anticancer Drug Screen. Data for the rad50EPP+ strain (AID 151);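 further: 0% = growth of vehicle-treated control cultures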; conditions: S. cerevisiae rad50 mutant strain, active compounds read high
Summary of the method: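 Vehicle-normalised growth inhibition; rad50EPP+ yeast strain, altered in DNA damage repair, compound-treated.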

[14] = NCI Yeast Anticancer Drug Screen. Data for the mgt1 strain (AID 153); conditions: S. cerevisiae mgt1 mutant growth inhibition, active compounds read high
Summary of the method: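 Vehicle-normalized growth inhibition is determined in mgt1 yeast, a strain selected for a defined alteration in DNA repair or cell cycle control.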

[15] = NCI Yeast Anticancer Drug Screen. Data for the rad50 strain (AID 155);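 further: 0% = growth of vehicle-only cultures of the same strain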; conditions: S. cerevisiae rad50 strain growth inhibition, active compounds read high
Summary of the method: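 Inhibition values express reduced yeast growth in compound-treated cultures relative to vehicle-treated controls.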

[16] = NCI Yeast Anticancer Drug Screen. Data for the mlh1 strain (AID 171);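 further: 0% = growth of vehicle-treated control cultures of the same strain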; conditions: S. cerevisiae mlh1 strain growth inhibition, active compounds read high
Summary of the method: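 Measured: yeast growth. Reference: vehicle-treated controls. Organism: strain with a defined alteration affecting DNA damage repair or cell cycle control, treated with compound.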

[17] = at 5.0 µM (retest, dose inferred, filed as 0.5)
[18] = at 50.0 µM (retest, dose inferred, filed as 5.0)

Measured: growth inhibition

O=C(CN(c1ccccc1)c1ccccc1)n1nnc2ccccc21
inactive: [1]; [17] -6% | [1]; at 11.0 µM 13% | [1]; at 33.0 µM 23% | [1]; [18] 23% | [2]; at 1.2 µM -19% | [2]; at 3.7 µM -18% | [2]; at 11.0 µM -18% | [2]; at 33.0 µM 2% | [3]; [17] -15% | [3]; [18] 36% | [3]; at 50.0 µM 47.7% | [4]; at 1.2 µM 8% | [4]; at 3.7 µM -9% | [4]; at 11.0 µM -9% | [4]; at 33.0 µM 4% | [4]; at 100.0 µM 69% | [5]; [17] -2% | [5]; [18] -29% | [5]; at 50.0 µM 52.2% | [6]; at 1.2 µM -21% | [6]; at 3.7 µM -19% | [6]; [17] -42% | [6]; at 11.0 µM -35% | [6]; at 33.0 µM -19% | [7]; at 1.2 µM -7% | [7]; at 3.7 µM 8% | [7]; at 11.0 µM -6% | [7]; at 33.0 µM 6% | [8]; at 1.2 µM 19% | [8]; at 3.7 µM 16% | [8]; at 11.0 µM 14% | [8]; at 33.0 µM 32% | [9]; [17] -21% | [10]; at 1.2 µM 6% | [10]; at 3.7 µM 14% | [10]; at 11.0 µM 6% | [10]; at 33.0 µM 30%
active: [1]; at 50.0 µM 78.6% | [1]; at 100.0 µM 85% | [2]; at 100.0 µM 85% | [6]; [18] 84% | [6]; at 50.0 µM 74.4% | [6]; at 100.0 µM 76% | [7]; at 100.0 µM 80% | [8]; at 100.0 µM 90% | [9]; [18] 87% | [9]; at 50.0 µM 70.2% | [10]; at 100.0 µM 90%

Cc1ccnc2c(O)cccc12
active: [11]; at 3.7 µM 96% | [11]; at 11.0 µM 96% | [11]; at 33.0 µM 99% | [11]; at 100.0 µM 99% | [12]; at 11.0 µM 76% | [12]; at 33.0 µM 93% | [12]; at 100.0 µM 98% | [13]; at 3.7 µM 98% | [13]; at 11.0 µM 99% | [13]; at 33.0 µM 99% | [13]; at 100.0 µM 99% | [14]; at 3.7 µM 73% | [14]; at 11.0 µM 91% | [14]; at 33.0 µM 99% | [14]; at 100.0 µM 99% | [15]; at 3.7 µM 97% | [15]; at 11.0 µM 98% | [15]; at 33.0 µM 99% | [15]; [18] 99% | [15]; at 50.0 µM 98.2% | [15]; at 100.0 µM 99% | [1]; at 3.7 µM 98% | [1]; at 11.0 µM 100% | [1]; at 33.0 µM 100% | [1]; [18] 98% | [1]; at 50.0 µM 97.3% | [1]; at 100.0 µM 100% | [2]; at 11.0 µM 83% | [2]; at 33.0 µM 98% | [2]; at 100.0 µM 99% | [3]; [17] 73% | [3]; [18] 99% | [3]; at 50.0 µM 97.8% | [4]; at 3.7 µM 98% | [4]; at 11.0 µM 99% | [4]; at 33.0 µM 100% | [4]; at 100.0 µM 99% | [5]; [18] 96% | [5]; at 50.0 µM 97.5% | [6]; at 11.0 µM 98% | [6]; at 33.0 µM 99% | [6]; [18] 99% | [6]; at 50.0 µM 97.9% | [6]; at 100.0 µM 99% | [16]; at 3.7 µM 99% | [16]; at 11.0 µM 99% | [16]; at 33.0 µM 100% | [16]; at 100.0 µM 99% | [8]; at 11.0 µM 98% | [8]; at 33.0 µM 99% | [8]; at 100.0 µM 99% | [9]; [17] 87% | [9]; [18] 99% | [9]; at 50.0 µM 98.7% | [10]; at 11.0 µM 97% | [10]; at 33.0 µM 99% | [10]; at 100.0 µM 99%
inactive: [11]; at 1.2 µM 3% | [12]; at 1.2 µM -5% | [12]; at 3.7 µM 19% | [13]; at 1.2 µM -1% | [14]; at 1.2 µM -8% | [15]; at 1.2 µM 6% | [15]; [17] 24% | [1]; at 1.2 µM 31% | [1]; [17] -1% | [2]; at 1.2 µM 0% | [2]; at 3.7 µM 24% | [4]; at 1.2 µM 24% | [5]; [17] 22% | [6]; at 1.2 µM -6% | [6]; at 3.7 µM 47% | [6]; [17] 41% | [16]; at 1.2 µM 14% | [8]; at 1.2 µM -13% | [8]; at 3.7 µM 59% | [10]; at 1.2 µM -3% | [10]; at 3.7 µM 60%

O=C1NC(c2cccc(OCc3ccccc3)c2)Nc2ccccc21 (stereo unspecified)
active: [15]; [18] 81% | [15]; at 50.0 µM 84.3% | [1]; [18] 74% | [1]; at 50.0 µM 77.8%
inactive: [11]; at 1.2 µM 16% | [11]; at 3.7 µM 20% | [11]; at 11.0 µM 19% | [11]; at 33.0 µM 14% | [11]; at 100.0 µM 6% | [12]; at 1.2 µM -10% | [12]; at 3.7 µM -20% | [12]; at 11.0 µM -22% | [12]; at 33.0 µM -26% | [12]; at 100.0 µM -5% | [13]; at 1.2 µM -3% | [13]; at 3.7 µM 10% | [13]; at 11.0 µM 0% | [13]; at 33.0 µM 6% | [13]; at 100.0 µM 16% | [14]; at 1.2 µM -7% | [14]; at 3.7 µM -19% | [14]; at 11.0 µM -35% | [14]; at 33.0 µM -22% | [14]; at 100.0 µM -51% | [15]; at 1.2 µM 12% | [15]; at 3.7 µM 12% | [15]; [17] 49% | [15]; at 11.0 µM 8% | [15]; at 33.0 µM 6% | [15]; at 100.0 µM -9% | [1]; at 1.2 µM 13% | [1]; at 3.7 µM 11% | [1]; [17] 42% | [1]; at 11.0 µM 6% | [1]; at 33.0 µM 5% | [1]; at 100.0 µM 0% | [2]; at 1.2 µM -6% | [2]; at 3.7 µM -14% | [2]; at 11.0 µM -11% | [2]; at 33.0 µM -19% | [2]; at 100.0 µM -17% | [3]; [17] 5% | [3]; [18] 35% | [3]; at 50.0 µM 63.9% | [4]; at 1.2 µM -4% | [4]; at 3.7 µM -9% | [4]; at 11.0 µM -5% | [4]; at 33.0 µM -7% | [4]; at 100.0 µM 1% | [5]; [17] 35% | [5]; [18] 38% | [5]; at 50.0 µM 32.5% | [6]; at 1.2 µM 6% | [6]; at 3.7 µM 14% | [6]; [17] 20% | [6]; at 11.0 µM 8% | [6]; at 33.0 µM 4% | [6]; [18] 32% | [6]; at 50.0 µM 67.8% | [6]; at 100.0 µM 1% | [7]; at 1.2 µM -5% | [7]; at 3.7 µM -11% | [7]; at 11.0 µM -7% | [7]; at 33.0 µM -14% | [7]; at 100.0 µM 3% | [8]; at 1.2 µM 2% | [8]; at 3.7 µM 0% | [8]; at 11.0 µM -7% | [8]; at 33.0 µM -6% | [8]; at 100.0 µM -14% | [10]; at 1.2 µM -6% | [10]; at 3.7 µM -18% | [10]; at 11.0 µM -26% | [10]; at 33.0 µM -21% | [10]; at 100.0 µM -37%
